Laboratory results taken from PubChem BioAssay AID449762 (Southern Research Specialized Biocontainment Screening …, 2010).
Screen size: about 330,000 compounds; about 1,900 (0.58%) were called active. Inconclusive results (about 4%) are left out. The list is a sample of the results. Measured potencies and affinities stand elsewhere. Values without a mark were called inactive. Cut-off read from the data, not from the text of the source: inconclusive = inhibition above about 70% without an active follow-up result; inactive = below that.

Experiment: M. tuberculosis growth inhibition, HTS (AID 449762);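 note: bacterial growth assessed after seven days of incubation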
Conditions: M. tuberculosis H37Rv growth inhibition, 7H9 media; at 25 µM; active compounds read high

Row | Compound | inhibition [%]
1 | Cc1ccc2[nH]c(C)c(CCNC(=O)c3c(N)no[n+]3[O-])c2c1 | -0.11
2 | O=C(NCCCn1ccnc1)c1cc2cc([N+](=O)[O-])ccc2oc1=O | -5.35
3 | O=C(NC1CCCCC1)C(c1cccs1)N(CC1CCCO1)C(=O)c1csnn1 (stereo not drawn) | -12
4 | CC(=O)c1ccc(S(=O)(=O)N2CCc3ccccc3C2)cc1 | 0.34
5 | CCOC(=O)N1CCN(C(=O)CSc2nnc(-c3ccccc3OC)o2)CC1 | 41.9
6 | CC1CC(C)CN(C(=O)CSc2nnc(-c3ccc(Cl)s3)o2)C1 (stereo not drawn) | 20.5
7 | O=C(c1cc2n(n1)C(C(F)(F)F)CC(c1ccc(F)cc1)N2)N1CCCC1 (stereo not drawn) | -3.19
8 | O=C(Nc1cccnc1Cl)c1cccc(F)c1 | 9.84
9 | CC(C)NC(=O)COC(=O)c1cc(Br)ccc1Cl | 21.9
10 | CC(C)(C)NC(=O)COC(=O)c1ccc(F)cc1Cl | 49.4
11 | COc1ccc(NC(=O)CCC(=O)Nc2nnc(C3CCCCC3)s2)c(OC)c1 | 7.63
12 | OCC1(Cc2cccc(Cl)c2)CCCN(Cc2ccc(F)c(F)c2)C1 (stereo not drawn) | 16.1
13 | Cc1cc(CN2CCCC(CO)(Cc3cccc(Cl)c3)C2)n[nH]1 (stereo not drawn) | 2.25
14 | c1ccc2nc3c(nc2c1)[nH]c1ccccc13 | -2.41
15 | c1ccc(-c2nc3ccccc3[nH]2)cc1 | 9.27
16 | CC1(C)Cc2c(cnn2-c2cccc(F)c2)C(NC(=O)CSc2ccncc2)C1 (stereo not drawn) | -11.2
17 | CCCCN1C(=N)N([C@@H](C)CN2CCC[C@H]2CN2C(N)=NC[C@H]2CC(C)C)C[C@H]1[C@H](C)CC | -9.24
18 | O=c1c2ccccc2oc2cc(NCCCn3ccnc3)ccc12 | 64.1
19 | O=c1c2ccccc2oc2ccc(NCCCn3ccnc3)cc12 | -0.23
20 | Nc1c(C(=O)Nc2ccc3c(c2)OCCO3)nnn1Cc1ccc(Cl)cc1 | 0.83
21 | CCN(CC)c1ccccc1 | 5.27

Row | Compound | inhibition [%]
22 | Nc1ccc(N(CCO)CCO)cc1 | 6.03
23 | O=C(NCc1ccc(Cl)cc1)C1CCN(c2cnccn2)CC1 | 1.73
24 | Cc1ccc(NC(=O)Cn2cccc2)cc1 | 3.9
25 | CC(C)(C)c1csc(NNC(=O)c2ccc(Br)cc2)n1 | 66.5
26 | COc1ccc2[nH]c3c(c2c1)CCN1C(=O)N([C@@H](C)C(=O)NCCc2ccc(OC)c(OC)c2)C(=O)[C@]31C | -11.9
27 | CN(C)/C=C1/C(=O)N(c2ccc([N+](=O)[O-])cc2)N=C1c1ccccc1 | 0.35
28 | CN(C)/C=C1\C(=O)N(c2ccc([N+](=O)[O-])cc2)N=C1c1ccccc1 | -2.09
29 | NC(=O)c1ccsc1N | 6.02
30 | NC(=O)c1ccc(Cn2c(C(=O)c3ccc(Cl)cc3)c3ccccc3[n+]2[O-])cc1 | 2.02
31 | COCCn1c(-c2ccc(OC)cc2)cnc1SCC(=O)Nc1cccc2ccccc12 | 57.1
32 | CCOc1ccc(CNc2ncc(-c3ccccc3)n2C)cc1 | 8.71
33 | Cn1c(CCNC(=O)c2ccco2)nc2ccccc21 | -1.68
34 | Cc1cccc(NC(=O)CCCNC(=O)c2ccc(Cl)cc2)n1 | -15.3
35 | COc1cc(Cn2ccnc2)c(OC)cc1Cn1ccnc1 | 0.13
36 | COc1ccc(NCc2ccc(OC)c(Cn3ccnc3)c2)c(OC)c1 | 17.3
37 | CCCC(=O)Nc1ccc(-c2csc(NNC(C)=O)n2)cc1 | 8.91
38 | CCc1nc(OCCN(C)C)c2oc3ccccc3c2n1 | 5.77
39 | CN(C)CCOc1ncnc2c1oc1ccccc12 | -7.93
40 | O=C(CCSc1nc(-c2ccco2)cc(C(F)(F)F)n1)NCc1ccccn1 | -4.91
41 | Cc1ccc(C)n1-n1c(C)nc2scc(-c3cccs3)c2c1=O | 1.92
42 | Cc1nc2scc(-c3cccs3)c2c(=O)n1N | -9.74

Row | Compound | inhibition [%]
43 | CCCCc1nn(-c2cc(Cl)ccc2OC)c2c1C(=O)CCC2 | -11.2
44 | CCOC(=O)c1nn(-c2ccc(F)cc2)c2nc(CC(C)C)c(C#N)c(=O)n12 | -13.7
45 | Cc1cccc(OC(C)C(=O)OCC(=O)N2CCN(c3ccccc3)CC2)c1 (stereo not drawn) | 69.9
46 | CCc1cc(C(=O)OCC(=O)N2CCC(c3ccccc3)=N2)sc1C | 9.02
47 | Cc1ccc(C(=O)OCC(=O)N2CCC(c3ccccc3)=N2)cc1 | -0.51
48 | COc1ccc(NC(=O)c2cc(-c3cc(C)ccc3O)n[nH]2)cc1Cl | -5.54
49 | CC(C)(Oc1ccc(Cl)cc1)C(=O)NCc1n[nH]c(=O)c2ccccc12 | -7.84
50 | Cc1nn(C)cc1/C=N/NC(=O)C(C)(C)Oc1ccc(Cl)cc1 | -2.26
51 | Cc1ccc(NC(=S)Nc2cc(-c3ccccc3)[nH]n2)cc1Cl | 3.77
52 | CCOc1ccc(NC(=S)/C(=C(\[O-])c2ccc(C)c([N+](=O)[O-])c2)[n+]2ccccc2)cc1 | -4.46
53 | Cc1ccc(CNC(=S)Nc2ccc(C)c([N+](=O)[O-])c2)cc1 | 1.67
54 | CCOc1ccc(NC(=S)Nc2cc(C)[nH]n2)cc1 | 11.8
55 | O=C(CN(C(=O)CNC(=O)c1cccs1)c1ccc(F)cc1)NC1CCCC1 | -5.64
56 | Cc1ccc(C(=O)Nc2cnc3sc(C)nn3c2=O)cc1 | -8.53
57 | CC1=C(C(=O)OCC2CCCO2)C(c2ccc(C)cc2)C2=C(CCCC2=O)N1 (stereo not drawn) | -4.69
58 | COc1ccc(C2COc3cc(O)ccc3C2)c(OC)c1O (stereo not drawn) | -7.8
59 | CCCCSc1nnc(CSc2nc3nc(C)cc(C)n3n2)o1 | -4.57
60 | CCCSc1nnc(CSc2nc3nc(C)cc(C)n3n2)o1 | 6.82
61 | CC1Cn2c(nc3sc4c(c3c2=O)CCC4)N1CCO (stereo not drawn) | 3.69
62 | O=C(c1ccccn1)N1CCN(c2ccc(C(F)(F)F)cn2)CC1 | -9.2
63 | Cc1ccc(C(=O)N2CCN(c3ccc(C(F)(F)F)cn3)CC2)cc1 | -8.18
